According to PubChem BioAssay (Tox21):
A number with no mark means an inactive call. Calls follow the shape of the dose curve; as a rule, active = well fitted cell-killing curve with a large enough effect in the repeat runs; inconclusive = weak or mixed curves, or effect the other way; inactive = flat fitted curve, though single readings scatter.
% is scaled to controls: 0 for no effect and ±100 for the full control effect.

Assay: qHTS assay to identify small molecule HDAC inhibitors - cell viability counter screen (AID 1259365); also: nearly all actives have a fitted effect of over 50% in size
Settings: HCT-116 viability, CellTiter-Glo ATP luminescence, 2 h; series mostly up to 92.4 µM; activity change, negative = cytotoxicity: at the top concentration
Summary of the method: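 After overnight seeding at 1,500 cells per well, wild-type HCT-116 cultures took up compounds in DMSO for 2hr at 37 C. Viable cell content came from luminescence with CellTiter-Glo.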
For `CC(O)C(CO)C(C)O` (stereo not drawn), the “activity change, negative = cytotoxicity” value was 2.89%.
In the case of `Cc1cc(O)c(Cl)cc1C`, the “activity change, negative = cytotoxicity” value is reported as 3.9%.
Work on `CCCCCCCCCCCCCCCCN(C)C` yielded an activity change, negative = cytotoxicity of 1.52% [at 8.39 µM].
For `Cc1ccc2ccccc2n1`, the “activity change, negative = cytotoxicity” value was -0.0727%.
In the case of `CCCCC(CC)COC(=O)CC#N` (stereo not drawn), the “activity change, negative = cytotoxicity” value is reported as -3.1%.
With `CCCCCCCCCCCBr` the “activity change, negative = cytotoxicity” value was -2.54% [at 42.5 µM].
In the case of `COC(=O)C(c1ccccc1Cl)N1CCc2sccc2C1` (stereo not drawn), the “activity change, negative = cytotoxicity” value is reported as -4.25% [at 42.5 µM].
For `CCO/C=C1\N=C(c2ccccc2)OC1=O`, the “activity change, negative = cytotoxicity” value was 2.93%.
In the case of `C=CCN(CC=C)CC=C`, the “activity change, negative = cytotoxicity” value is reported as 0.244%.
In the case of `CC[N+](C)(CC)CC`, the “activity change, negative = cytotoxicity” value is reported as -0.398%.
With `C/C(Cl)=C/CCl` the “activity change, negative = cytotoxicity” value was 1.73%.
In the case of `C=CC(C)(CCC=C(C)C)OC(=O)C(C)C` (stereo not drawn), the “activity change, negative = cytotoxicity” value is reported as 1.15%.
In the case of `CCCCC(O)/C=C(C)/C=C/C=C/C(=O)N1CCCC1=O` (stereo not drawn), the “activity change, negative = cytotoxicity” value is reported as -0.6% [at 42.5 µM].
With `CCOCCOCCOC(C)=O` the “activity change, negative = cytotoxicity” value was 1.93%.
In the case of `CC12CCCC=C1C(=O)OC2=O` (stereo not drawn), the “activity change, negative = cytotoxicity” value is reported as -0.957%.
With `CCCc1ccc(O)c(OC)c1` the “activity change, negative = cytotoxicity” value was 3.18%.
With `COc1cc(OC)cc(OC)c1` the “activity change, negative = cytotoxicity” value was -0.664% [at 42.5 µM].
With `CCCCCCC(=O)c1ccccc1` the “activity change, negative = cytotoxicity” value was -0.0093%.
In the case of `CC(=O)SC[C@@H](C)C(=O)N1CCC[C@H]1C(=O)N[C@@H](Cc1ccccc1)C(=O)O`, the “activity change, negative = cytotoxicity” value is reported as 8.38% [at 42.5 µM].
In the case of `CN(C)CCc1c[nH]c2ccc(C[C@H]3COC(=O)N3)cc12`, the “activity change, negative = cytotoxicity” value is reported as 0.426% [at 42.5 µM].
In the case of `CCCCCCCCS(=O)(=O)O`, the “activity change, negative = cytotoxicity” value is reported as -1.06%.
With `CC(C)(C)C(=O)NCCCC(=O)O` the “activity change, negative = cytotoxicity” value was 0.429% [at 42.5 µM].
With `CC(C)(C)NCC(O)COc1cccc2c1CCC(=O)N2` (stereo not drawn) the “activity change, negative = cytotoxicity” value was 2.03% [at 42.5 µM].
For `O=C(c1ccccc1)c1cccc(O)c1`, the “activity change, negative = cytotoxicity” value was 0.807%.
With `CCNC(=O)C(C)OC(=O)Nc1ccccc1` (stereo not drawn) the “activity change, negative = cytotoxicity” value was -0.812%.
With `Cc1ccccc1OCC(=O)O` the “activity change, negative = cytotoxicity” value was -0.001%.
With `Nc1nc(Cl)cc(Cl)n1` the “activity change, negative = cytotoxicity” value was 7.99%.
With `O=C(O)Cc1c(Cl)ccc(Cl)c1Cl` the “activity change, negative = cytotoxicity” value was 2.75%.
With `CCCCCC(=O)CC` the “activity change, negative = cytotoxicity” value was 0.46%.
With `CC(C)(Sc1cc(C(C)(C)C)c(O)c(C(C)(C)C)c1)Sc1cc(C(C)(C)C)c(O)c(C(C)(C)C)c1` the “activity change, negative = cytotoxicity” value was -0.322% [at 42.5 µM].
For `COc1cc(S(N)(=O)=O)cc(C(=O)O)c1OC`, the “activity change, negative = cytotoxicity” value was 0.427% [at 42.5 µM].
Compound `C=CCCCCCCCCCCCCCC` has an activity change, negative = cytotoxicity of 1.69% [at 19 µM].
For `CC(C)(C)c1ccc(C(=O)CCCCl)cc1`, the “activity change, negative = cytotoxicity” value was -6.73% [at 42.5 µM].
For `CN(C)CCC[C@@]1(c2ccc(F)cc2)OCc2cc(C#N)ccc21`, the “activity change, negative = cytotoxicity” value was -6.62% [at 42.5 µM].
For `O=c1c(O)c(O)c1=O`, the “activity change, negative = cytotoxicity” value was -0.13%.
For `NNC(=O)CCCCC(=O)NN`, the “activity change, negative = cytotoxicity” value was 2.27%.
With `Cc1ccc(O)c(C(=O)c2ccccc2)c1` the “activity change, negative = cytotoxicity” value was -7.06%.
In the case of `CCCCCCC(O)CO` (stereo not drawn), the “activity change, negative = cytotoxicity” value is reported as 1.63%.
